IP6K1 inhibitor – IP6K1 kinase inhibition; AID 1645851; Q92551; IP6K1 kinase, ADP-Glo luminescence, 2 h; hits give low values; hit rate 0.81% among 140,000; activity change, % (series mostly up to about 58 µM); in the data active = activity change below about -25%; note: % is set by controls: 0 for no effect and ±100 for the full control effect
Target sequence (Q92551 whole entry, looked up): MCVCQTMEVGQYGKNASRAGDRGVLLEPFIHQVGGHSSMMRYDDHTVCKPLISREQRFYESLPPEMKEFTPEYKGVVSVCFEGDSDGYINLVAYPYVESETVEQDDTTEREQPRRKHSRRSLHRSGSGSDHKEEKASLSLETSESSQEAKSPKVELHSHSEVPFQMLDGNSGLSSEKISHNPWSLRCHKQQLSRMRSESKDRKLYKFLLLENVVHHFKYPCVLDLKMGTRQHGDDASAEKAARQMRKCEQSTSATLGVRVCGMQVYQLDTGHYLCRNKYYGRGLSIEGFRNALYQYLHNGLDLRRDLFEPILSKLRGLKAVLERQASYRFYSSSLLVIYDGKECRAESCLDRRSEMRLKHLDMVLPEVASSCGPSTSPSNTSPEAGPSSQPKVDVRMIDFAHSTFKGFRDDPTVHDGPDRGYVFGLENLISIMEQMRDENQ
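ADP-Glo luminescence measures ADP made by human IP6K1 during a 2 h RT reaction with ATP/IP6 (mix at 1.3 mM/130 uM); top library doses 57.5 and 19.1 uM final.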
KDM5B inh – blocks human KDM5B histone demethylase activity | Q9UGL1 | KDM5B demethylase, FDH-coupled NADH fluorescence (FDH is formaldehyde dehydrogenase) | Potency, µM (highest dose often 57.7 µM), most hits filed as inhibitors | hit rate 2.6% among 220,000 | AID 1347165; note: potency is the fitted concentration of half-maximal effect; 0% is about no effect; nearly all actives have a fitted effect of over 70% in size
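Coupled FDH/NAD⁺ fluorescence readout. KDM5BΔAP 200 nM final; compound titration, 10 min RT preincubation; substrate mix 12.5 µM H3K4me3, 25 µM 2-OG, 50 µM Fe(II), 100 µM ascorbate, 0.25 mM NAD⁺, 0.25 U/mL FDH; ΔRFU over 30 min.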
SNCA expr inh – SNCA gene expression inhibition. HEK-293 SNCA-luciferase knock-in, luminescence, 24 h. Potency, µM (highest dose often 57.2 µM), for inactives: at the highest dose activity change, negative = inhibition, actives largely listed as inhibitors. hit rate 0.17% among 140,000;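 note: potency is the fitted concentration of half-maximal effect; plate controls were DMSO cells for no effect and cell-free wells for full effect; nearly all actives have a fitted effect of over 45% in size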
HEK293 viab – counter-screen for SNCA expression inhibitors: cell viability | HEK-293-SNCA-luc viability, GF-AFC fluorescence, 24 h | hit rate 0.12% among 150,000 | Potency, µM (highest dose often 57.1 µM), for inactives: top-dose activity change, negative = cytotoxicity, most hits filed as cytotoxic;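 note: potency is the fitted concentration of half-maximal effect; 0% = DMSO-treated cells and -100% = medium-only wells without cells; nearly all actives have a fitted effect of over 30% in size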
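HEK-293-SNCA-luc cells (1500/well) plated 24 h, then exposed 24 h to a dilution series; GF-AFC added 30 min at 37C, fluorescence 405/540 nm; normalised to medium-only and DMSO wells, Hill fit.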
The depositor's hits bear a star; i = inactive; ? = inconclusive; · = no result shown; [ ] = remark or other dose. Sampled rows, rich in hits. Any-hit rate of the full collection: about 2.8%. Unless noted, calls come from the whole dose curve; as a rule, active = well fitted curve in the direction sought with a large enough effect; inconclusive = small, poorly fitted or top-dose-only effect, or another doubt; inactive = no such curve, though single readings can be large; an effect the other way counts as inactive or inconclusive.

SMILES	IP6K1 inhibitor	KDM5B inh	SNCA expr inh	HEK293 viab
COc1cc(C2CC(=O)N(c3ccc(C)cc3)C3=C2C(=O)OC3)cc(OC)c1OC (centres undefined)	·	i	·	·
Cc1ccc(NC(=O)NCc2c(C)nn(C)c2C)c(C)c1	·	i	·	·
Cc1ccc(-c2cn3c(n2)CO[C@@H](CNS(C)(=O)=O)C3)cc1	3	40µM*	35%[87.6 µM]	-2%[87.6 µM]
COc1ccc(Nc2ccnc(N3CCC(N[S+](=O)([O-])c4ccc(C)cc4)CC3)n2)cc1	3	·	-30%	?
CN1Cc2cccn2CC1CNC(=O)C1(S(=O)(=O)c2ccc(Cl)cc2)CC1 (centres undefined)	14	14µM*	-18%	6%
Cc1cc2c(-c3cccc(S(C)(=O)=O)c3)nc(-c3c(C)noc3C)cc2[nH]1	-18	35µM*	79%[87.6 µM]	-25%[87.6 µM]
Cc1nn(-c2ccc(C(F)(F)F)cc2)c(C)c1[C@@H]1C=C[C@@H](NC(=O)c2ccc(N(C)C)cc2)C1	10	32µM*	15%	-3%
COCc1ccc2c(c1)c(OC(C)(C)C(=O)NCCN(C)C)nn2Cc1ccccc1	8	32µM*	9%[87.6 µM]	2%[87.6 µM]
c1cncc(Nc2cc3c(cn2)CN(Cc2ccsc2)CCN3)c1	-17	i	66%[87.6 µM]	-26%[87.6 µM]
COCCCn1c(C)cc(C(=O)N2CCCC(c3[nH]ccc3C(N)=O)C2)c1C (centres undefined)	14	18µM*	?	11%[12.5 µM]
Cc1nn2c(c1-c1ccccc1[S+](C)(=O)[O-])N(CCCc1ccccc1)CCC2	24	25µM*	?	?
c1ccc(CCCNc2ncncc2-c2nc(-c3ccccc3)no2)cc1	-11	28µM*	-17%	11%
Cn1nccc1-c1nccc2c(=O)cc(N3CCOCC3)oc12	2	35µM*	21%[87.6 µM]	-10%[87.6 µM]
CCOc1ccc(-c2cc3c(=O)n(CCNC(=O)c4ccccc4)ccn3n2)cc1	-2	i	41%	-2%
CC(C)CN1CCN(C(=O)CCC[C@H]2NC[C@@H]3C[C@H]2CN(Cc2ccccc2)C3)CC1	-13	6.3µM*	-19%	-23%
Cc1c(-c2ccc(F)cc2)[nH]c2ccc(CNC(=O)CN3CCOC3=O)cc12	1	28µM*	-1%	-1%
CCc1cc(C(=O)O)c2c(c1)C(C)CC(C)(C)N2 (centres undefined)	·	i	·	·
CCCCCNC(=O)c1cc(-c2cccc(F)c2)nc2c1cnn2C	10	·	·	·
Cc1ncc2n1C(=O)N(C1CCN(Cc3ccccc3)CC1)C2	-2	?	-7%[87.6 µM]	?
Cn1ncc2c(C(=O)Nc3cccc(Cl)c3)cc(-c3cccc(F)c3)nc21	-16	·	·	·
O=C(c1ccccc1F)N1CCN(c2nccc(Nc3ccccc3Cl)n2)CC1	3	·	-23%	10%
CCOc1ccc(/C=C/C(=O)Nc2cccc3cccnc23)cc1OC	·	i	·	·
O=C(NCc1ccc(Cl)cc1)C1CCN(C(=O)c2ncn3c2COC(c2ccccc2)C3)CC1 (centres undefined)	0	i	62%	-8%
CC(=O)N1CCCC2(C1)Nc1cccnc1NC2=NCc1ccccc1 (centres undefined)	1	?	4%	-4%
CCOCCSc1nnc(-c2nn(Cc3ccccc3)c(=O)c3ccccc23)o1	·	i	·	·
SMILES	IP6K1 inhibitor	KDM5B inh	SNCA expr inh	HEK293 viab
COc1ccc(CC(=O)NC2CCN(c3cc(-c4ccc(Cl)cc4)[nH]n3)C2)cc1 (centres undefined)	16	?	-9%	-5%
CCNc1ncnc2sc3c(c12)CCN(C(=O)NCCOC)C3	12	28µM*	?	-3%
Cc1nn2c(c1-c1ccccc1Oc1ccccc1)N(Cc1ccccc1O)CCC2	15	28µM*	2µM*	?
COCCNC(=O)c1nc(-c2ccc(F)cc2)c2ccccn12	18	40µM*	31%[87.6 µM]	-6%[87.6 µM]
O=C1CC2(CCN(C(=O)C3CCCN(C(=O)Nc4ccc(Cl)cc4)C3)CC2)Oc2ccccc2N1 (centres undefined)	-11	·	-18%	?
CCOC(=O)c1cnc2ccc(Br)cc2c1Nc1cccc([N+](=O)[O-])c1	·	i	·	·
O=C(C1CCCN1c1nc2ncccc2o1)N1CCN(c2ncccn2)CC1 (centres undefined)	2	14µM*	-5%	?
Cc1cccc(CNC(=O)c2ccc(-c3nnc4ccc(NC(=O)C5CCC5)cn34)cc2)c1	-5	28µM*	?	-26%
CC(=O)NC1(C)CCN(Cc2ccccc2-c2ccc3ccccc3c2)C1 (centres undefined)	-3	?	?	-28%[87.6 µM]
CC(C)c1nc2c(c(-c3ccc(Cl)cc3)n1)CCN(CC1CCCCC1)CC2	-4	35µM*	?	3%
C1=C(c2cc(-c3cccc4cn[nH]c34)cn3cncc23)CCOC1	29	32µM*	?	-9%[87.6 µM]
C=CCCC(=O)N1[C@@H](c2ccccc2)[C@@H](C(=O)OCC)C[C@]12CCCCN(CCOC)C2=O	-4	·	·	·
COc1ccc(-c2cc3nc4c(c(=O)n3[nH]2)CN(C(=O)c2ccncc2)CC4)cc1	0	i	?	-12%
COc1ccc(-c2ccc3c(c2)C(=O)N2CC[C@H](NC(=O)NC(C)C)[C@H]2C(=O)N3)c(OC)c1	0	?	4%	4%
CN(C)c1ncc2c(n1)C(C)(C(=O)Nc1cccc(F)c1)CCC2 (centres undefined)	11	32µM*	?	1%[87.6 µM]
COc1ccc(-c2cccc(C(=O)NCc3ccc(C(F)(F)F)cc3)c2)nn1	7	·	·	·
CC(C)n1c(CNC(=O)C[C@H]2NC(=O)c3ccccc3NC2=O)nc2ccccc21	1	28µM*	11%	1%
COc1ncccc1-c1cc(C(=O)NCCN2CCOCC2)c2c(c1)ncn2C	10	35µM*	8%[87.6 µM]	1%[87.6 µM]
O=C(C1CCCN(C2CCN(c3ncccn3)CC2)C1)N1CCOCC1 (centres undefined)	-4	20µM*	8%	7%
COc1ccc(-c2cccc(C(=O)N3CCC(NC(=O)Nc4ccc(Cl)cc4)CC3)c2)nn1	8	·	·	·
CC(C)CCN1CCc2c(n(CCOc3ccccc3)n(-c3ccccc3)c2=O)C1	-10	?	?	?
COc1ncccc1-c1cc2c(ccn2CC2CCN(C)CC2)c(N2CCOCC2)n1	21	25µM*	-1%[87.6 µM]	5%[87.6 µM]
COCC(=O)NC1CCCN(c2ccc3nnc(-c4ccccc4)n3n2)C1 (centres undefined)	1	·	·	·
Cc1ccc2nc(CO[C@H]3CN(c4ccc(C#N)cn4)C[C@H]3F)[nH]c2c1	-20	18µM*	-13%[87.6 µM]	0%[87.6 µM]

Screens from PubChem BioAssay.
